# Only a selection was taken, and the strongest signals are over-represented in it overall.
# B1: SpnanA (Streptococcus pneumoniae), P62575 (protein)
# chain: MVIEKEDVETNASNGQRVDLSSELDKLKKLENATVHMEFKPDAKAPAFYNLFSVSSATKKDEYFTMAVYNNTATLEGRGSDGKQFYNNYNDAPLKVKPGQWNSVTFTVEKPTAELPKGRVRLYVNGVLSRTSLRSGNFIKDMPDVTHVQIGATKRANNTVWGSNLQIRNLTVYNRALTPEEVQKRS
# How the values were obtained:
# Assay in all cases: glycan array binding signal (z-score within array); higher = stronger binding
# Conditions in all cases: glycan notation: IUPAC condensed, linker removed
# [1] = target: Fuc(a1-2)Gal(b1-3)GlcNAc(b1-2)Man(a1-3)[Fuc(a1-2)Gal(b1-3)GlcNAc(b1-2)Man(a1-6)]Man(b1-4)GlcNAc(b1-4)GlcNAc
# In short: (§1)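 Glycan array data were curated from 3228 arrays in the Consortium for Functional Glycomics database and kept only where the protein sequence was available. Glycan names were converted to IUPAC-condensed notation, and columns mapping to the same glycan were averaged. The binding signal is a within-array Z-score, averaged across arrays of the same protein sequence at different concentrations or buffers and across linkers. Negative Z-scores can be read as non-binding.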
# Fuc(a1-2)Gal(b1-4)GlcNAc = target: Fuc(a1-2)Gal(b1-4)GlcNAc
# In short: as §1
# [2] = target: Fuc(a1-2)Gal(b1-4)GlcNAc(b1-2)[Fuc(a1-2)Gal(b1-4)GlcNAc(b1-4)]Man(a1-3)[Fuc(a1-2)Gal(b1-4)GlcNAc(b1-2)Man(a1-6)]Man(b1-4)GlcNAc(b1-4)GlcNAc
# In short: as §1
# [3] = target: Fuc(a1-2)Gal(b1-4)[Fuc(a1-3)]GlcNAc(b1-2)[Fuc(a1-2)Gal(b1-4)[Fuc(a1-3)]GlcNAc(b1-4)]Man(a1-3)[Fuc(a1-2)Gal(b1-4)[Fuc(a1-3)]GlcNAc(b1-2)Man(a1-6)]Man(b1-4)GlcNAc(b1-4)GlcNAc
# In short: as §1
# [4] = target: Fuc(a1-2)[GalNAc(a1-3)]Gal(b1-4)[Fuc(a1-3)]GlcNAc
# In short: as §1
# [5] = target: Fuc(a1-3)[Gal(b1-4)]GlcNAc
# In short: as §1
# [6] = target: Fuc(a1-3)[Gal(b1-4)]GlcNAc(b1-2)Man(a1-3)[Fuc(a1-3)[Gal(b1-4)]GlcNAc(b1-2)Man(a1-6)]Man(b1-4)GlcNAc(b1-4)GlcNAc
# In short: as §1
# Gal(a1-3)Gal(b1-4)GlcNAc = target: Gal(a1-3)Gal(b1-4)GlcNAc
# In short: as §1
# [7] = target: Gal(a1-3)Gal(b1-4)[Fuc(a1-3)]GlcNAc
# In short: as §1
# Gal(b1-3)Gal = target: Gal(b1-3)Gal
# In short: as §1
# [8] = target: Gal(b1-4)GlcNAc(b1-2)Man(a1-3)[Man(a1-6)]Man(b1-4)GlcNAc(b1-4)GlcNAc
# In short: as §1
# [9] = target: Gal(b1-4)GlcNAc(b1-3)[GlcNAc(b1-6)]Gal(b1-4)GlcNAc
# In short: as §1
# [10] = target: Gal(b1-4)GlcNAc(b1-6)GalNAc
# In short: as §1
# Gal(b1-6)Gal = target: Gal(b1-6)Gal
# In short: as §1
# Gal6S(b1-4)Glc6S = target: Gal6S(b1-4)Glc6S
# In short: as §1
# GalNAc(a1-3)GalNAc = target: GalNAc(a1-3)GalNAc
# In short: as §1
# GlcA(b1-3)GlcNAc = target: GlcA(b1-3)GlcNAc
# In short: as §1
# [11] = target: GlcNAc(b1-3)Gal(b1-3)GalNAc
# In short: as §1
# [12] = target: GlcNAc(b1-3)[GlcNAc(b1-6)]Gal(b1-4)GlcNAc
# In short: as §1
# [13] = target: GlcNAc(b1-3)[GlcNAc(b1-6)]GalNAc
# In short: as §1
# Man(a1-2)Man(a1-3)Man = target: Man(a1-2)Man(a1-3)Man
# In short: as §1
# Man(b1-4)GlcNAc = target: Man(b1-4)GlcNAc
# In short: as §1
# [14] = target: Neu5Ac(a2-3)Gal(b1-3)GalNAc6S
# In short: as §1
# [15] = target: Neu5Ac(a2-3)Gal(b1-3)GlcNAc
# In short: as §1
# [16] = target: Neu5Ac(a2-3)Gal(b1-3)[Neu5Ac(a2-3)Gal(b1-4)]GlcNAc
# In short: as §1
# [17] = target: Neu5Ac(a2-3)Gal(b1-3)[Neu5Ac(a2-6)]GalNAc
# In short: as §1
# [18] = target: Neu5Ac(a2-3)Gal(b1-4)GlcNAc(b1-2)Man
# In short: as §1
# [19] = target: Neu5Ac(a2-3)Gal(b1-4)GlcNAc6S
# In short: as §1
# [20] = target: Neu5Ac(a2-3)Gal(b1-4)[Fuc(a1-3)]GlcNAc(b1-3)Gal(b1-4)[Fuc(a1-3)]GlcNAc(b1-3)Gal(b1-4)[Fuc(a1-3)]GlcNAc
# In short: as §1
# [21] = target: Neu5Ac(a2-3)Gal6S(b1-4)GlcNAc
# In short: as §1
# [22] = target: Neu5Ac(a2-3)[Neu5Ac(a2-6)]GalNAc
# In short: as §1
# [23] = target: Neu5Ac(a2-6)GalNAc(b1-4)GlcNAc6S
# In short: as §1
# [24] = target: Neu5Ac9Ac(a2-3)Gal(b1-4)GlcNAc
# In short: as §1
binder,measurement,setting,value
B1,glycan array binding signal (z-score),[1],-0.237
same,glycan array binding signal (z-score),Fuc(a1-2)Gal(b1-4)GlcNAc,-0.29
same,glycan array binding signal (z-score),[2],-0.131
same,glycan array binding signal (z-score),[3],-0.066
same,glycan array binding signal (z-score),[4],0.018
same,glycan array binding signal (z-score),[5],-0.28
same,glycan array binding signal (z-score),[6],-0.169
same,glycan array binding signal (z-score),Gal(a1-3)Gal(b1-4)GlcNAc,-0.256
same,glycan array binding signal (z-score),[7],-0.262
same,glycan array binding signal (z-score),Gal(b1-3)Gal,-0.211
same,glycan array binding signal (z-score),[8],0.687
same,glycan array binding signal (z-score),[9],-0.29
same,glycan array binding signal (z-score),[10],-0.295
same,glycan array binding signal (z-score),Gal(b1-6)Gal,-0.199
same,glycan array binding signal (z-score),Gal6S(b1-4)Glc6S,-0.104
same,glycan array binding signal (z-score),GalNAc(a1-3)GalNAc,-0.233
same,glycan array binding signal (z-score),GlcA(b1-3)GlcNAc,6.22
same,glycan array binding signal (z-score),[11],-0.164
same,glycan array binding signal (z-score),[12],-0.211
same,glycan array binding signal (z-score),[13],-0.222
same,glycan array binding signal (z-score),Man(a1-2)Man(a1-3)Man,-0.228
same,glycan array binding signal (z-score),Man(b1-4)GlcNAc,-0.307
same,glycan array binding signal (z-score),[14],3.01
same,glycan array binding signal (z-score),[15],3.08
same,glycan array binding signal (z-score),[16],6.34
same,glycan array binding signal (z-score),[17],3.24
same,glycan array binding signal (z-score),[18],2.64
same,glycan array binding signal (z-score),[19],3.89
same,glycan array binding signal (z-score),[20],-0.268
same,glycan array binding signal (z-score),[21],2.91
same,glycan array binding signal (z-score),[22],2.61
same,glycan array binding signal (z-score),[23],-0.062
same,glycan array binding signal (z-score),[24],-0.089

# From the supplement of paper PMC8728848
